# Bioassay records as filed in PubChem.
# GPR151 activ – activates the human receptor GPR151 | PathHunter beta-arrestin GPR151 cells, luminescence | activation, % at 11.2 µM | 1% of 650,000 active; in the data active means activation above about 4.9%;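 further: 0% = median of compound wells and 100% = cells with positive control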
# MITF inh – inhibitors of human MITF; inhibition, % at 2.6 µM; O75030; AlphaScreen MITF homodimerization, bead proximity signal; 0.91% of 650,000 active; in the data active means inhibition above about 50%;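 further: 0% = vehicle wells with protein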
# FBW7 activator – activators of human E3 ligase FBW7; Q969H0; AlphaScreen FBW7–phospho-cyclin E peptide binding, activator screen; 0.13% of 650,000 active; normalized activity (activation), % at 26.1 µM; in the data active means normalized activity above about 1.9%;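 further: purified mutant Fbw7 with reduced substrate affinity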
# TEAD-YAP block – TEAD-YAP interaction inhibition; HEK-TIYL cells, TEAD-Gal4/YAP UAS-luciferase luminescence; inhibition, % at 9.12 µM; 1.4% of 640,000 active; AID 1259422; in the data active means inhibition above about 32%;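 further: 0% = median of test compound wells and 100% = reference inhibitor wells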
# MITF confirm – human MITF inhibition, confirmation | shares compounds with MITF inh | AlphaScreen MITF homodimerization, biotin/His-MITF beads | inhibition, % at 2.6 µM | 16% of 4,700 active | AID 1259372;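 active means inhibition above a cutoff derived from the DMSO control wells, cut at about 28% in these data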;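 further: 0% = MITF dimer wells with DMSO only; inhibitors lower the bead chemiluminescence by keeping MITF from dimerizing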
# AlphaScreen DR – optically interferes with AlphaScreen signal in dose response; IC50, µM; AID 1259373; AlphaScreen optical interference counterscreen, cell-free; shares compounds with MITF inh; 6% of 480 active; call rule not given here
# AS interf ctr – counter-screen: compounds optically interfering with AlphaScreen; LysRS AlphaScreen counterscreen, signal interference, triplicate; shares compounds with MITF inh; inhibition, % at 2.6 µM; 7.6% of 4,700 active;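 active means inhibition above a cutoff derived from the DMSO control wells, cut at about 30% in these data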
# * marks the source's active call; other numbers are inactive results; / = no result shown. Compounds with a hit are over-represented: about 3.4% of the library has one in this group of screens.
SMILES,GPR151 activ,MITF inh,FBW7 activator,TEAD-YAP block,MITF confirm,AS interf ctr,others
CCNc1cc(Cl)c2nonc2c1[N+](=O)[O-],-2,11,0,8,/,/,
CCc1ccccc1NC(=O)CCc1nc(C2=CCN(C)CC2)no1,0,3,0,-1,/,/,
Cc1cccc(OP(N)(=O)Oc2cccc(C)c2)c1,-1,-2,0,3,/,/,
CCOC(=O)C1C2NC(=S)N(c3cccc(Cl)c3)C1(C)Oc1c(Cl)cc(Cl)cc12 (stereo not drawn),-1,-10,0,55*,/,/,
CSc1ccc(CN2CCN(Cc3ccccc3Cl)CC2)cc1,-2,33,-1,-5,/,/,
CCOC(=O)C12OC1(c1ccc(CC)cc1)C(=O)c1ccccc1C2=O (stereo not drawn),0,21,0,37*,/,/,
Cc1ccc(C(C)(O)CNC(C)(C)C)cc1 (stereo not drawn),-1,-5,0,3,/,/,
OCCN1CCN(Cc2ccc(F)c(Br)c2)CC1,0,73*,0,2,-4,-4,
CCc1ccc(CN2CCN(Cc3ccccc3Br)CC2)cc1,1,57*,0,3,-2,6,
CCn1c2ccccc2c2cc(CN3CCN(C)CC3)ccc21,0,63*,0,4,14,13,
Brc1cccc(CN2CCN(Cc3cccc(Br)c3)CC2)c1,0,77*,1,2,-3,10,
CCC(C)N1CCN(Cc2ccc([N+](=O)[O-])cc2)CC1 (stereo not drawn),-2,41,0,-8,/,/,
CCc1nnc(NC(=O)CCc2nc(C3=CCN(C)CC3)no2)s1,0,58*,1,3,60*,39*,
Cc1ccccc1CN1CCN(c2ccc(Cl)cc2)CC1,0,-5,0,-2,/,/,
O=C(COc1ccccc1)N1CCN(Cc2cccc(F)c2)CC1,-1,45,0,9,/,/,
CCc1ccc(CN2CCN(Cc3ccc(CC)cc3)CC2)cc1,1,67*,0,8,3,4,
CC(C)CNC(=O)c1ccc(N2CC3CC(C2)c2cccc(=O)n2C3)c(N)c1 (stereo not drawn),1,-7,0,0,/,/,
Fc1ccc(CN2CCN(Cc3ccccc3F)CC2)cc1,2,78*,0,-13,-7,-3,
COc1ccc(C(=O)Nc2ccc(Cl)cc2C(=O)c2ccccc2)cc1[N+](=O)[O-],0,-4,0,-5,/,/,
CCOP(=O)(OCC)SCc1ccccc1,-1,53*,0,-9,2,9,
CCc1ccc(CN2CCN(Cc3ccccc3F)CC2)cc1,0,71*,0,-5,-3,0,
Fc1cccc(CCNCc2ccccn2)c1,0,62*,-1,-8,-5,6,
Cc1ccc(N2C(=O)CC(=O)NC2=O)cc1,-1,83*,0,-1,-3,4,
O=C1/C(=C/c2cccc3ccccc23)N2CCC1CC2,-1,1,0,-14,/,/,
Cc1cccc(CN2CCN(C(=O)COc3ccc(Br)cc3)CC2)c1,1,40,0,14,/,/,
SMILES,GPR151 activ,MITF inh,FBW7 activator,TEAD-YAP block,MITF confirm,AS interf ctr,others
COc1ccc(F)cc1C(=O)C1CCCN(Cc2ccc(O)cc2)C1 (stereo not drawn),-1,4,0,-5,/,/,
Cc1cccc(CN2CCN(C(=O)COc3ccccc3)CC2)c1,-1,53*,0,9,2,2,
COc1cccc(CN2CCN(Cc3cccc(Cl)c3)CC2)c1,-1,70*,0,17,14,20,
CCN1CCN(Cc2ccccc2OC)CC1,0,-67,0,-3,/,/,
O=[N+]([O-])c1c(Cl)cc(Cl)c2nonc12,2,7,0,2,/,/,
COc1ccc(N2CCN(Cc3cccc(OC)c3)CC2)cc1,1,34,0,5,/,/,
